Measured values from PubChem BioAssay (NCI).
This is part of a sample that, as a whole, favours compounds with a hit. Of some 79,000 tested, about 15% had one in any assay. Rule as the data show it: active = growth inhibition above about 70%; inactive = the rest.

Experiments:
[1] = NCI Yeast Anticancer Drug Screen. Data for the rad50 strain (AID 155);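 also: 0% = growth of vehicle-only cultures of the same strain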; conditions: S. cerevisiae rad50 strain growth inhibition; at 50.0 µM; active compounds read high
Procedure, shortened: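 Vehicle-treated cultures provide the reference for the growth inhibition reported for compound-exposed, repair-deficient yeast.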

[2] = NCI Yeast Anticancer Drug Screen. Data for the mec2-1 strain (AID 157); conditions: S. cerevisiae mec2-1 strain, at 50.0 µM, active compounds read high
Procedure, shortened: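 Mutant yeast (mec2-1) grown with compound; growth inhibition relative to vehicle control reported.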

[3] = NCI Yeast Anticancer Drug Screen. Data for the sgs1 mgt1 strain (AID 161);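 also: 0% = growth of cultures given vehicle only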; conditions: S. cerevisiae sgs1 mgt1 strain, at 50.0 µM, active compounds read high
Procedure, shortened: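 This yeast growth screen uses a strain with defined DNA-repair lesions; compound-treated growth is compared with vehicle-treated growth.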

[4] = NCI Yeast Anticancer Drug Screen. Data for the bub3 strain (AID 167); conditions: S. cerevisiae bub3 mutant strain, at 50.0 µM, active compounds read high
Procedure, shortened: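 Mutant yeast screening strain plus compound; vehicle-treated cultures serve as the 0% inhibition reference.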

[5] = NCI Yeast Anticancer Drug Screen. Data for the mlh1 rad18 strain (AID 175); conditions: S. cerevisiae mlh1 rad18 strain growth inhibition; at 50.0 µM; active compounds read high
Procedure, shortened: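 Genetically defined yeast (DNA repair-deficient) exposed to compounds; growth inhibition determined relative to vehicle.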

[6] = NCI Yeast Anticancer Drug Screen. Data for the cln2 rad14 strain (AID 165);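 also: 0% = growth equal to vehicle treated cultures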; conditions: S. cerevisiae cln2 rad14 strain, at 50.0 µM, active compounds read high
Procedure, shortened: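 Readout is yeast growth inhibition versus vehicle-treated controls, using a strain with cln2 and rad14 alterations exposed to compound.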

Measured: growth inhibition

CC1(C)N=C(N)N=C(N)N1c1ccc(Cl)cc1
inactive: [1] 19.7% | [2] 3.35% | [3] 0.4% | [4] 3.85% | [5] 35.7%

CCOC(=O)CSc1c([N+](=O)[O-])ncn1C
inactive: [1] 4.9% | [2] 0.5% | [3] 8.75% | [6] 17.3% | [5] -10.4%

COc1ccc(C(=O)C(Br)C(Br)C(=O)O)cc1 (stereo not drawn)
inactive: [1] 24.6% | [2] 24.4% | [3] 6.35% | [4] 5.45% | [5] 38.9%

CC(=O)Nc1cccc(Cl)c1C
inactive: [1] 17.6% | [2] 11.7% | [3] 1.35% | [4] 8.85% | [5] -0.35%

COc1ccccc1NC(=O)c1cc2cc(Br)ccc2cc1O
inactive: [1] 34.8% | [2] 41.1% | [3] 55.7% | [4] 49% | [5] 34.2%

CCOC(=O)c1cc2cccc(OC)c2oc1=O
inactive: [1] 6.15% | [2] 3.45% | [3] -5.65% | [4] 12.8% | [5] -0.2%

O=C(Cc1ccc(OCc2ccccc2)cc1)NCc1ccc2c(c1)OCO2
inactive: [1] 3.2% | [2] -5.5% | [3] -1.2% | [4] 17.5% | [5] -9.5%

CC(=O)Nc1c(C)cc(C)cc1C
inactive: [1] 0.3% | [2] -0.35% | [3] -6.4% | [4] 9.45% | [5] 0.1%

O=[N+]([O-])c1ccc(Sc2ccncn2)c([N+](=O)[O-])c1
inactive: [1] 24.7% | [2] 16.6% | [3] 8.9% | [4] -12.3% | [5] 30.8%

O=C(O)CSCSCC(=O)O
inactive: [1] 1.45% | [2] -26.4% | [3] -8.8% | [4] 4.8% | [5] 3.1%

CC(=O)NC(N)=S
inactive: [1] 2.3% | [2] 3.75% | [3] -23.1% | [4] -3.25%

COc1cc2cc(c1Cl)N(C)C(=O)C[C@H](OC(=O)[C@H](C)N(C)C(C)=O)[C@]1(C)O[C@H]1[C@H](C)[C@@H]1C[C@@](O)(NC(=O)O1)[C@H](OC)C=C/C=C(\C)C2
inactive: [1] 12.1% | [2] -11.4% | [3] 6.55% | [4] 5.9% | [5] 25.3%

CC1CCCCN1C(=S)Nc1ccc(S(=O)(=O)N2CCCCC2)cc1 (stereo not drawn)
inactive: [1] -18.6% | [2] -29.2% | [3] -5.75% | [4] -19.1% | [5] -18.7%

O=c1cc(-c2ccccc2)nc2cc(-c3ccco3)[nH]n12
inactive: [1] -8.1% | [2] -14.7% | [3] -6.05% | [4] -2.6% | [5] -3.85%

CCC(C)(O)c1ccc(C)cc1 (stereo not drawn)
inactive: [1] 26.5% | [2] 33% | [3] 31.8% | [4] 19.6% | [5] 6.4%

C=CCNc1ccccc1
inactive: [1] 31.2% | [2] 4.35% | [3] 7.55% | [4] 17.6% | [5] 13.7%

S=c1nn[nH]c2ccccc12
inactive: [1] 17.4% | [2] 22.6% | [3] 8.6% | [4] 7.8% | [5] 8.25%

O=C(N/N=C/c1ccccc1O)Nc1nn[nH]n1
inactive: [1] -15.8% | [2] -10.2% | [3] 16.1% | [4] 0.85% | [5] 9%

CC(=O)NCc1cc(C)c(C)cc1C
inactive: [1] 12.5% | [2] -20.1% | [3] 1.25% | [4] 5.3% | [5] 8.5%

O=C(CN1CCNCC1)N1CCOCC1
inactive: [1] -25.6% | [2] -25.1% | [3] -17.8% | [6] -23.9% | [5] -13.8%

COC(=O)c1cccc(Br)c1
inactive: [1] -4.4% | [2] 1.5% | [3] -4.75% | [4] 0.15% | [5] 13.4%

CC1CC(O)C2C3(C)CCCC2(COC3=O)C12CCC1(CCOC1=O)O2 (stereo not drawn)
inactive: [1] 4.4% | [2] 8.35% | [3] 18.3% | [5] 13.6%

CN(c1ccccc1)c1ncnc2c1ncn2C
inactive: [1] 2.65% | [2] -0.65% | [3] 1.75% | [4] 29.9% | [5] 4.1%

O=C(/C=C/C(=O)c1ccccc1)c1ccccc1
inactive: [1] 41.8% | [2] 16.4% | [3] 28.1% | [4] 36% | [5] 51.1%

CC(=O)c1c[nH]c2ccccc12
inactive: [1] -6.8% | [2] -9.85% | [3] -19.6% | [4] -2.25% | [5] 9.15%

O=C(O)c1ccccc1NCc1ccco1
inactive: [1] -14.7% | [2] -40.9% | [3] 14% | [4] -19.6% | [5] -5.7%

O=c1[nH]cc(Cl)cc1O
inactive: [1] -0.15% | [2] -3.3% | [3] -1.35% | [4] 13.2% | [5] 4.9%

CCOC(=O)C1=C(Nc2ccc(Br)cc2)C(=O)N(CC)C1
inactive: [1] 12.7% | [2] 1.2% | [3] 33% | [4] 42.7% | [5] 19.1%

CC(C)C(C#N)(C(C)C)C(C)C
inactive: [1] 23.3% | [2] 15.4% | [3] 4% | [4] -1.95% | [5] 22.4%

OC1CCCc2ccccc21 (stereo not drawn)
inactive: [1] 17.6% | [2] 17.4% | [6] -17.9% | [4] 0.85%

C#CC(C(C)C)N(CCO)CCCC (stereo not drawn)
inactive: [1] 11.2% | [2] 4.55% | [6] 7.35% | [4] 26.7% | [5] 16%

Cc1ccc(S(=O)(=O)O)c(C)c1
inactive: [1] 19.3% | [2] -4.35% | [6] 19.9% | [5] 23.8%

O=S(=O)(O)CC(O)CN1CCN(CCO)CC1 (stereo not drawn)
inactive: [1] -18.9% | [2] -35.8% | [6] 5.45% | [4] -23.9% | [5] -6.3%

C=CCNc1nnc(C)s1
inactive: [1] 14.9% | [2] 19.7% | [6] -16.2% | [4] -15% | [5] -5.35%

C=CCOC(=O)C(=O)OCC=C
inactive: [1] 18.8% | [2] 30.6% | [4] 5.35% | [5] 14.8%

Cc1cc(=O)n(-c2ccc(F)cc2)[nH]1
inactive: [1] -5.15% | [2] -14.1% | [6] 2.8% | [4] 50.6% | [5] 12.1%

O=[N+]([O-])c1ccc(-c2noc(-c3cccs3)n2)cc1
inactive: [1] -3.2% | [2] -31.9% | [6] 15% | [4] 10.7%

CCCCC/C=N/Nc1nc(C)cc(=O)[nH]1
inactive: [1] 4.85% | [2] -5.6% | [6] 15.7% | [4] -2.9% | [5] 4.4%

O=C(O)c1cccc([N+](=O)[O-])c1O
inactive: [1] -41.4% | [2] 1.35% | [6] -0.7% | [4] -0.8% | [5] 14.4%

C#CC(C)(O)c1ccc(Cl)cc1 (stereo not drawn)
inactive: [1] 14.4% | [2] -2.15% | [6] -7.35% | [5] 2.65%

Cc1ccc(C)n1-c1ccsc1C(=O)NNC(=O)CCl
inactive: [1] -13.8% | [2] -17.8% | [6] 22.9% | [4] -14.5% | [5] -3.85%

COc1cc([C@@H]2c3cc4c(cc3[C@H](O)[C@H]3COC(=O)[C@H]23)OCO4)cc(OC)c1OC
inactive: [1] -4.8% | [2] -8.55% | [6] 5.1% | [4] 3.6% | [5] 9%
